PubChem BioAssay (NCATS)
Records with an inconclusive call do not appear. Unmarked numbers belong to inactive results. Active and inactive are the calls of the source. Calls follow the shape of the full dose curve.

Test: Cell Viability - HepG2 (AID 433);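 also: potency for ATP loss meaning cytotoxicity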
Conditions: qHTS
Excerpt: NIH Chemical Genomics Center [NCGC]
NIH Molecular Libraries Screening Centers Network [MLSCN]
National Institutes of Environmental Health Sciences [NIEHS]
National Toxicology Program [NTP]
We have developed a 1536-well cell-based assay for quantitative high throughput screening (qHTS) against a number of cell lines to determine in vitro cytotoxicity of small molecules. This particular assay uses the HepG2 cell line which is derived from hepatocellular carcinoma.
NCGC Assay Protocol Summary:
The CellTiter-Glo luminescent cell viability assay (Promega) is a homogeneous method to measure the number of viable cells in culture. The end point readout of this assay is based on quantitation of intracellular ATP, an indicator of metabolic activity, using the luciferase reaction. Luciferase catalyzes the oxidation of beetle Luciferin to oxyluciferin and light in the presence of ATP. The luminescent signal is proportional to amount of ATP present.
Using the CellTiter-Glo luminescent cell viability assay, the amount of cellular ATP was measured in the HepG2 cell line with complete culture medium following compound treatment for 40 hours. The assay was performed in opaque white Kalypsys 1536-well plates. In the screen, tamoxifen and doxorubicin were used as positive controls. Library compounds were measured for their ability to cause acute toxicity in the cell line, as reflected by a decrease in intracellular ATP levels, in a concentration-dependent manner. Data were normalized to the controls for basal activity (DMSO only) and 100% inhibition (100 uM tamoxifen). AC50 values were determined from concentration-response data modeled with the standard Hill equation.
qHTS protocol fo CellTiter Glo HepG2 cellular assay
[Step] [Parameter] [Value] [Description]
1. Reagent; 5 uL; 1500 HepG2 cells/well
2. Time; 5 hr; 37 °C incubation
4. Controls; 23 nL; Tamoxifen 0.34 uM to 100 uM & Doxorubicin 0.02 nM to 100 uM
5. Time; 40 hr; 37 °C incubation
6. Reagent; 5 uL; CellTiter Glo reagent
7. Time; 20 min; Room Temperature
8. Detection; Luminescence; Viewlux plate reader
Keywords: cell viability, cytotoxicity, HepG2 cell line, luminescence, NTPHTS, NTPHTS_NCGC, NIEHS, EPA, DSSTox, MLSMR, MLSCN, NIH Roadmap, qHTS, NCGC
Potency is read from the fitted curve at half-maximal effect.

Row | Compound | Potency
1 | Cc1cc(O)c(C(C)(C)C)cc1Sc1cc(C(C)(C)C)c(O)cc1C | 32.3 µM (active)
2 | C=CC(=O)OCC(CO)(COC(=O)C=C)COC(=O)C=C | > 92 µM
3 | CC(=O)Nc1ccc(C(=O)CCl)cc1 | 40.3 µM (active)
4 | c1ccc2c(c1)ccc1cc3c(ccc4ccccc43)cc12 | > 92 µM
5 | C=C(C)c1ccccc1 | > 92 µM
6 | Nc1ccc2cc3ccccc3cc2c1 | > 92 µM
7 | ClC1=C(Cl)C(Cl)(Cl)C(Cl)=C1Cl | 22.6 µM (active)
8 | O=[N+]([O-])c1cc([N+](=O)[O-])c2ccc(S(=O)(=O)O)cc2c1O | > 92 µM
9 | O=Cc1ccc(Cl)c(Cl)c1 | > 92 µM
10 | O=C=Nc1ccc(Cc2ccc(N=C=O)cc2)cc1 | > 92 µM
11 | c1ccc2c(c1)-c1cccc3c1c-2cc1ccccc13 | > 92 µM
12 | CNc1ccc(O)cc1 | 59.6 µM (active)
13 | CCCCCC/C(C=O)=C\c1ccccc1 | > 92 µM
14 | CO[C@H]1/C=C/O[C@@]2(C)Oc3c(C)c(O)c4c(O)c(c5c(c4c3C2=O)NC2(CCN(CC(C)C)CC2)N=5)=NC(=O)/C(C)=C\C=C\[C@H](C)[C@H](O)[C@@H](C)[C@@H](O)[C@@H](C)[C@H](OC(C)=O)[C@@H]1C | > 92 µM
15 | CCCCCCCC[N+](CCCCCCCC)(CCCCCCCC)CCCCCCCC | 4.92 µM (active)
16 | C/C=C1\C(=O)C[C@H]2[C@@H]3CCC4=CC(=O)CC[C@]4(C)[C@H]3CC[C@]12C | > 92 µM
17 | O=C(OCC(COC(=O)c1ccccc1)(COC(=O)c1ccccc1)COC(=O)c1ccccc1)c1ccccc1 | > 92 µM
18 | Cc1cccc(O)c1C | > 92 µM
19 | Oc1ccc2cc(SSc3ccc4cc(O)ccc4c3)ccc2c1 | > 92 µM
20 | CN1[C@H]2CC(OC(=O)[C@H](CO)c3ccccc3)C[C@H]1[C@H]1O[C@H]12 (some centres undefined) | > 92 µM
21 | O=C(/C=C/c1ccc(O)c(O)c1)OC1C[C@](O)(C(=O)O)C[C@@H](O)[C@H]1O (some centres undefined) | > 92 µM
22 | CN(C)c1ccc(C2(c3ccc(N(C)C)cc3)OC(=O)c3cc(N(C)C)ccc32)cc1 | > 92 µM
23 | CC/C(=C(\c1ccccc1)c1ccc(OCCN(C)C)cc1)c1ccc(O)cc1 | 29.4 µM (active)
24 | CCC(C)Nc1ccc(NC(C)CC)cc1 (centres undefined) | 13.5 µM (active)
